Results reported in the supplement of paper PMC12669032.
Unmarked numbers belong to inactive results.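 The calls were made as follows: active = AUC reduced over 20% with Padj below 0.05 in at least 2 of 3 replicates; inactive = otherwise.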

Each compound was assayed on Streptococcus salivarius (assay: growth AUC relative to DMSO control (median of replicates) (fraction); higher = more growth (less inhibition), active = hit call of the paper). Conditions: 20 µM; 24 h.
Procedure, shortened: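 Gut bacterial monocultures in mGAM were treated with 20 µM compound (1% DMSO) and grown anaerobically at 37 °C in round-bottom 96-well plates from OD600 0.05. OD600 was read hourly for 24 h, with the minimum OD set to 0. Area under the growth curve was normalised to the plate median of solvent-only wells, or to row and column medians on the industrial chemical plate. Each value is the median of three biological replicates, each grown on a separate day.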

| Compound | growth AUC |
| --- | --- |
| COP(=S)(OC)Oc1ccc(S(N)(=O)=O)cc1 | 0.985 |
| CCCCOC(=O)[C@@H](C)Oc1ccc(Oc2ccc(C#N)cc2F)cc1 | 0.954 |
| CCC(C)(C)c1ccc(O)cc1 | 0.995 |
| CCCCCCCCCc1ccc(O)cc1 | 0.927 |
| CC(C)OC(=O)Nc1ccccc1 | 1.01 |
| CCCCc1c(C)nc(NCC)nc1OS(=O)(=O)N(C)C | 1.02 |
| CCOP(=S)(OCC)Oc1cc(-c2ccccc2)on1 | 0.995 |
| C=CC(N)=O | 1.01 |
| CC(C)C(C(=O)OC(C#N)c1cccc(Oc2ccccc2)c1)c1ccc(OC(F)F)cc1 (centres undefined) | 0.993 |
| Oc1ccccc1-c1ccccc1 | 1.04 |
| FC(F)C(F)(F)OCC(Cn1cncn1)c1ccc(Cl)cc1Cl (centres undefined) | 0.996 |
| Nc1ccc(Cc2ccc(N)c(Cl)c2)cc1Cl | 1.09 |
| Nc1cccc(Cl)c1Cl | 1.01 |
| COC(=O)NS(=O)(=O)c1ccc(N)cc1 | 0.893 |
| CC(C)=CC1C(C(=O)OCc2cccc(Oc3ccccc3)c2)C1(C)C (mixture of isomers) | 0.951 |
| COP(=S)(OC)SCC(=O)N(c1ccc(Cl)cc1)C(C)C | 0.992 |
| CC(=O)O.CC(=O)O.CC(=O)O.NC(N)=NCCCCCCCCNCCCCCCCCN=C(N)N | 0.454 (active) |
| N#Cc1c(Cl)c(Cl)c(Cl)c(C#N)c1Cl | 0.88 |
| CCOP(=O)(NC(C)C)Oc1ccc(SC)c(C)c1 (centres undefined) | 0.951 |
| [CH3][Hg][Cl] | 0.848 |

| Compound | growth AUC |
| --- | --- |
| ClC1=C(Cl)C2(Cl)C3COCC3C1(Cl)C2(Cl)Cl (centres undefined) | 0.915 |
| c1cc2c3c(cccc3c1)CC2 | 1.01 |
| CO/N=C(/C(=O)OC)c1ccccc1COc1ccccc1C | 0.97 |
| O=C(Nc1ccc(F)cc1F)c1cccnc1Oc1cccc(C(F)(F)F)c1 | 0.958 |
| ClC1=C(Cl)[C@]2(Cl)[C@@H]3[C@@H]4C[C@@H]([C@H]5O[C@@H]45)[C@@H]3[C@@]1(Cl)C2(Cl)Cl | 1.03 |
| CC1(C)CCC(Cc2ccc(Cl)cc2)C1(O)Cn1cncn1 (centres undefined) | 1 |
| CC(C)(C)C(O)C(Cc1ccc(Cl)cc1Cl)n1cncn1 (mixture of isomers) | 0.974 |
| CC1(C)C(C=C(Cl)Cl)C1C(=O)OCc1cccc(Oc2ccccc2)c1 (mixture of isomers) | 0.979 |
| O=[N+]([O-])C(Br)(CO)CO | 0.967 |
| COc1cc(OC)nc(NC(=O)NS(=O)(=O)c2ncccc2C(=O)N(C)C)n1 | 0.975 |
| COC(=O)c1ccccc1S(=O)(=O)NC(=O)Nc1nc(C)cc(C)n1 | 0.982 |
| CCS(=O)(=O)c1nc2ccccn2c1S(=O)(=O)NC(=O)Nc1nc(OC)cc(OC)n1 | 1.03 |
| COc1cc(OC)nc(NC(=O)NS(=O)(=O)c2cc(NC=O)ccc2C(=O)N(C)C)n1 | 1.03 |
| O=C(Nc1ccccc1)Nc1cnns1 | 0.891 |
| CCSCCSP(=S)(OC)OC | 1.02 |
| Clc1cc(Cl)c(Cl)cc1Cl | 0.935 |
| COP(=S)(OC)Oc1cc(Cl)c(Br)cc1Cl | 0.995 |
| CC(C)C1(C)N=C(c2ncccc2C(=O)O)NC1=O (centres undefined) | 0.931 |
| O=c1oc2ccccc2c(O)c1C1CCCc2ccccc21 (centres undefined) | 1.01 |
